# About 410 targets per protein were measured; listed, in parts, are those with the strongest signals and a random draw of the rest.
# Legend:
# Assay in all cases: glycan array binding signal (z-score within array); higher = stronger binding
# Conditions in all cases: glycan notation: IUPAC condensed, linker removed
# [1] = biological target: Fuc(a1-2)Gal(b1-3)GlcNAc(b1-2)Man(a1-3)[Fuc(a1-2)Gal(b1-3)GlcNAc(b1-2)Man(a1-6)]Man(b1-4)GlcNAc(b1-4)[Fuc(a1-6)]GlcNAc
# Outline: (§1)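 Glycan array data came from 3228 arrays in the Consortium for Functional Glycomics database, and only arrays with an available protein sequence were kept. Glycan names were put into IUPAC-condensed notation, and columns mapping to the same glycan were averaged. The binding signal is a within-array Z-score, averaged across arrays of one protein sequence run at different concentrations or buffers and across linkers. A negative Z-score can be read as non-binding.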
# [2] = biological target: Fuc(a1-2)Gal(b1-3)[Fuc(a1-4)]GlcNAc(b1-3)[Fuc(a1-3)[Gal(b1-4)]GlcNAc(b1-6)]Gal(b1-4)Glc
# Outline: as §1
# [3] = biological target: Fuc(a1-2)Gal(b1-3)[Fuc(a1-4)]GlcNAc(b1-3)[Gal(b1-4)GlcNAc(b1-6)]Gal(b1-4)Glc
# Outline: as §1
# [4] = biological target: Fuc(a1-2)Gal(b1-4)[Fuc(a1-3)]GlcNAc(b1-3)GalNAc
# Outline: as §1
# [5] = biological target: Fuc(a1-2)[Gal(a1-3)]Gal(b1-4)Glc
# Outline: as §1
# [6] = biological target: Fuc(a1-2)[Gal(a1-3)]Gal(b1-4)GlcNAc(b1-3)GalNAc
# Outline: as §1
# [7] = biological target: Fuc(a1-2)[GalNAc(a1-3)]Gal
# Outline: as §1
# [8] = biological target: Fuc(a1-2)[GalNAc(a1-3)]Gal(b1-3)GlcNAc(b1-3)GalNAc
# Outline: as §1
# [9] = biological target: Fuc(a1-2)[GalNAc(a1-3)]Gal(b1-4)[Fuc(a1-3)]GlcNAc
# Outline: as §1
# [10] = biological target: Fuc(a1-2)[GalNAc(a1-3)]Gal(b1-4)[Fuc(a1-3)]GlcNAc(b1-3)GalNAc
# Outline: as §1
# [11] = biological target: Fuc(a1-2)[GalNAc(b1-3)]Gal
# Outline: as §1
# [12] = biological target: Fuc(a1-3)[Gal(b1-4)]Glc6S
# Outline: as §1
# [13] = biological target: Fuc(a1-3)[Gal(b1-4)]GlcNAc(b1-3)GalNAc
# Outline: as §1
# [14] = biological target: Gal(b1-3)[Fuc(a1-4)]GlcNAc(b1-2)Man(a1-3)[Gal(b1-3)[Fuc(a1-4)]GlcNAc(b1-2)Man(a1-6)]Man(b1-4)GlcNAc(b1-4)GlcNAc
# Outline: as §1
# [15] = biological target: Gal(b1-3)[Fuc(a1-4)]GlcNAc(b1-2)Man(a1-3)[Gal(b1-3)[Fuc(a1-4)]GlcNAc(b1-2)Man(a1-6)]Man(b1-4)GlcNAc(b1-4)[Fuc(a1-6)]GlcNAc
# Outline: as §1
# [16] = biological target: Gal(b1-4)Glc6S
# Outline: as §1
# [17] = biological target: Gal(b1-4)GlcNAc(b1-2)[Gal(b1-4)GlcNAc(b1-4)]Man(a1-3)[GlcNAc(b1-4)][Gal(b1-4)GlcNAc(b1-2)Man(a1-6)]Man(b1-4)GlcNAc(b1-4)GlcNAc
# Outline: as §1
# [18] = biological target: Gal(b1-4)GlcNAc(b1-3)Gal(b1-4)[Fuc(a1-3)GlcNAc(b1-6)]Gal(b1-4)Glc
# Outline: as §1
# [19] = biological target: Gal3S6S(b1-4)GlcNAc6S
# Outline: as §1
# [20] = biological target: GalNAc(a1-3)GalNAc(b1-3)Gal(a1-4)Gal(b1-4)Glc
# Outline: as §1
# [21] = biological target: GalNAc(b1-6)GalNAc
# Outline: as §1
# [22] = biological target: Glc(a1-6)Glc(a1-6)Glc
# Outline: as §1
# [23] = biological target: GlcA(b1-3)GlcNAc
# Outline: as §1
# [24] = biological target: GlcNAc(a1-4)Gal(b1-4)GlcNAc(b1-3)Gal(b1-4)GlcNAc(b1-3)Gal(b1-4)GlcNAc
# Outline: as §1
# [25] = biological target: GlcNAc(b1-2)Man(a1-3)[GlcNAc(b1-2)Man(a1-6)]Man(b1-4)GlcNAc(b1-4)GlcNAc
# Outline: as §1
# [26] = biological target: GlcNAc(b1-3)Gal(b1-4)GlcNAc(b1-3)Gal(b1-4)GlcNAc
# Outline: as §1
# [27] = biological target: GlcNAc(b1-3)GalNAc
# Outline: as §1
# [28] = biological target: GlcNAc(b1-3)[GlcNAc(b1-4)][GlcNAc(b1-6)]GlcNAc
# Outline: as §1
# [29] = biological target: Kdn(a2-3)Gal(b1-3)GlcNAc
# Outline: as §1
# [30] = biological target: Man(a1-2)Man(a1-3)[Man(a1-2)Man(a1-6)]Man(a1-6)[Man(a1-2)Man(a1-2)Man(a1-3)]Man
# Outline: as §1
# [31] = biological target: Man(b1-4)GlcNAc
# Outline: as §1
# [32] = biological target: Neu5Ac(a2-3)Gal(b1-4)[Fuc(a1-3)]GlcNAc(b1-3)GalNAc
# Outline: as §1
# [33] = biological target: Neu5Ac(a2-3)[GalNAc(b1-4)]Gal(b1-4)GlcNAc
# Outline: as §1
# [34] = biological target: Neu5Ac(a2-6)Gal(b1-4)GlcNAc
# Outline: as §1
# [35] = biological target: Neu5Ac(a2-8)Neu5Ac(a2-8)Neu5Ac
# Outline: as §1
binder,measurement,setting,value
"pullulanase (Streptococcus pyogenes), Q8KLP1 (protein) MKKKVNQGSKRYQYLLKKWGIGFVIAATGTVMLGCIPSILTHQVAAKTIVGLARDEAQQGDGNAKSGDGFQSSSKEAKPVLDSSSANPASIAEHHLRMHFKTLPAGESLGSLGLWVWGDVDQPSKDWPNGAITMTKAKKDDYGYYLDVPLAAKHRQQVSYLINNKAGENLSKDQHIPLLTPKMNEVWIDENYHAHAYRPLKKGYLRINYHNQSGHYDNLAVWTFKDVKTPTTDWPNGLDLSHKGPYGAYVDVPLKEGANEIGFLILDKSKTGDAIKVQPKDYLFKELDNHTQVFVKDTDPKVYNNPYYIDQVSLKGAEQTTPNEIKAIFTTLDGLDEDAVKQNIKITDKAGKTVAIDELTLDKDKSVMTLKGDFKAQGAVYTVTFGEVSQVARQSWQLKDKLYAYDGELGATLAKDGSVDLALWSPSADSVKVVVYDKQDQTKVVGQADLTKSDKGVWRAHLTSDSVKGISDYTGYYYLYEITRGQEKVMVLDPYAKSLAAWNDATATDDIKTAKAAFIDPSKLGPTGLDFAKINNFKKREDAIIYEAHVRDFTSDKALEGKLTHPFGTFSAFVEQLDYLKDLGVTHVQLLPVLSYFYANELDKTRSTAYTSSDNNYNWGYDPQHYFALSGMYSANPNDPALRIAELKNLVNEIHKRGMGVIFDVVYNHTARTYLFEDLEPNYYHFMNADGTARESFGGGRLGTTHAMSRRILVDSITYLTREFKVDGFRFDMMGDHDAAAIEQAFKAAKAINPNTIMIGEGWRTYQGDEGKKEIAADQDWMKATNTVGVFSDDIRNTLKSGFPNEGTAAFITGGAKNLEGLFKTIKAQPSNFEADAPGDVVQYIAAHDNLTLHDVIAKSINKDPKVAEEEIHKRIRLGNTMILTAQGTAFIHSGQEYGRTKQLLNPDYKTKVSDDKVPNKATLIDAVAQYPYFIHDSYDSSDAVNHFDWAKATDSIAHPISNQTKAYTQGLIALRRSTDAFTKATKAEVDRDVTLITQAGQDGIQQEDLIMGYQTVASNGDRYAVFVNADNKTRKVVLPQAYRYLLGAQVLADAEQVGVTAIAKPKGVQFTKEGLTIDGLTALVLKVSSKTANPSQQKSQTDNHQTKTPDGSKDLDKSLMTRPKRAKTNQKLPKTGEAPSKGLLAAGVALLLLAISLLMKRQKD",glycan array binding signal (z-score),[1],1.26
same,glycan array binding signal (z-score),[2],4.09
same,glycan array binding signal (z-score),[3],-1.13
same,glycan array binding signal (z-score),[4],3.14
same,glycan array binding signal (z-score),[5],-0.403
same,glycan array binding signal (z-score),[6],-0.009
same,glycan array binding signal (z-score),[7],-0.236
same,glycan array binding signal (z-score),[8],2.51
same,glycan array binding signal (z-score),[9],-0.025
same,glycan array binding signal (z-score),[10],1.05
same,glycan array binding signal (z-score),[11],-0.628
same,glycan array binding signal (z-score),[12],-0.252
same,glycan array binding signal (z-score),[13],0.189
same,glycan array binding signal (z-score),[14],6.24
same,glycan array binding signal (z-score),[15],2.86
same,glycan array binding signal (z-score),[16],-0.375
same,glycan array binding signal (z-score),[17],0.829
same,glycan array binding signal (z-score),[18],-0.926
same,glycan array binding signal (z-score),[19],-0.367
same,glycan array binding signal (z-score),[20],-1.28
same,glycan array binding signal (z-score),[21],-0.145
same,glycan array binding signal (z-score),[22],2.49
same,glycan array binding signal (z-score),[23],2.61
same,glycan array binding signal (z-score),[24],0.594
same,glycan array binding signal (z-score),[25],-0.014
same,glycan array binding signal (z-score),[26],-1.14
same,glycan array binding signal (z-score),[27],0.154
same,glycan array binding signal (z-score),[28],-0.834
same,glycan array binding signal (z-score),[29],-0.039
same,glycan array binding signal (z-score),[30],0.204
same,glycan array binding signal (z-score),[31],0.398
same,glycan array binding signal (z-score),[32],2.87
same,glycan array binding signal (z-score),[33],-0.879
same,glycan array binding signal (z-score),[34],2.52
same,glycan array binding signal (z-score),[35],-0.738

# Reference: the supplement of paper PMC8728848
